A short description of this test: modulators of CD8 T cell-vesicle binding, confirmation, cherry-picked primary hits, two concentrations (AID 2810).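 For all read-outs here: lower values mean blocking of vesicle binding.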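 For percent response (vesicle binding): ratio of mean FL2 vesicle stain of CD8+ cells to that row's control.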 The conditions noted are these: 2C CD8+ T cell-vesicle binding, flow cytometry; for double positive events: CD8+/vesicle+ events. For orientation: Flow cytometry measures light scatter and fluorescence of single cells or particles in a stream.
Setting [1] is: at 15.4 µM, stronger effect = lower value.

Each structure is given as a SMILES string. The campaign covered roughly 1,200 compounds. About 65 (5%) were called active.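 Rule for the calls: active = at either tested dose, response and 90th-percentile vesicle-stain brightness of CD8 cells under set limits and under 9% cells vesicle-bound; inactive = the rest.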 Only a selection was taken, and actives are over-represented in it overall.

In the case of `C[N+]1(C)CC2([N+](=O)[O-])CC=C(Oc3ccccc3)C([N+](=O)[O-])(C2)C1` (stereo unspecified), the double positive events worked out at 28.9% (at 7.7 µM) and 3.4% under setting [1]. Besides, the percent response (vesicle binding) by setting is: under setting [1], 49.5% (active); (response, at 7.7 µM) 485%.

For the compound `COc1ccc(-c2cccc3c2NC(=O)C3=O)cc1OC`, the double positive events is, setting by setting: (at 7.7 µM) 7.8%; under setting [1], 26.1%. Further, the percent response (vesicle binding) under setting [1] was 427% (inactive) and the percent response (vesicle binding) (response, at 7.7 µM) was determined as 305%.

As to `CC(/C=C/c1ccc(C)o1)=C\C(=O)O`, the double positive events runs as follows: (at 7.7 µM) 19.1%; under setting [1], 19.8%. Besides, the percent response (vesicle binding) is, setting by setting: under setting [1], 196% (inactive); (response, at 7.7 µM) 227%.

Consider `CC(C)(C)NC(=O)COc1ccc(CNCc2cccnc2)cc1`, for which the double positive events is, setting by setting: (at 7.7 µM) 31%; under setting [1], 21.6%. For the same compound, the percent response (vesicle binding) runs as follows: under setting [1], 446% (inactive); (response, at 7.7 µM) 334%.

In the case of `Cc1ccc(N(CC(O)CN2CCCC2)S(=O)(=O)c2ccc(C)cc2)cc1` (stereo unspecified), the double positive events by setting is: (at 7.7 µM) 24.2%; under setting [1], 34.6%. Besides, the percent response (vesicle binding) was 136% (inactive) under setting [1] and 325% (response, at 7.7 µM).

In the case of `COc1ccccc1-c1nnc(NC(=O)c2ccc(S(=O)(=O)N3CCOCC3)cc2)o1`, the double positive events runs as follows: (at 7.7 µM) 7%; under setting [1], 8.1%. Besides, the percent response (vesicle binding) under setting [1] was 284% (inactive) and the percent response (vesicle binding) (response, at 7.7 µM) was 264%.

Consider `COc1ccc([C@H]2CC(=O)C=C(c3ccc(OC)nc3)C2)cc1`, for which the double positive events was 14.2% (at 7.7 µM) and 9.6% under setting [1]. The percent response (vesicle binding) is 212% (inactive) under setting [1] and 129% (response, at 7.7 µM).

For `CCc1ccc(OCc2cnc(Cl)s2)cc1`, the double positive events is 11.6% (at 7.7 µM) and 16.5% under setting [1]. Further, the percent response (vesicle binding) was 277% (inactive) under setting [1] and 421% (response, at 7.7 µM).

Take `CCOC(=O)CSc1nnnn1-c1cc(OC)c(Cl)cc1OC`: the double positive events is, setting by setting: (at 7.7 µM) 20.1%; under setting [1], 5.9%. The percent response (vesicle binding) was 53.3% (active) under setting [1] and 312% (response, at 7.7 µM).

Regarding `NC(=S)N/N=C/c1ccccc1OCCSc1ccc(Cl)cc1`, the double positive events reads like this: (at 7.7 µM) 7%; under setting [1], 28%. Also, the percent response (vesicle binding) reads like this: under setting [1], 262% (inactive); (response, at 7.7 µM) 76.6%.

`O=C(NCC1CCCO1)C(=O)NCC(c1ccco1)N1CCN(c2ccc(F)cc2)CC1` (stereo unspecified) yielded a double positive events (at 7.7 µM) of 35.6% and a double positive events under setting [1] of 10.4%. The percent response (vesicle binding) under setting [1] was 199% (inactive) and the percent response (vesicle binding) (response, at 7.7 µM) turned out to be 266%.

For the compound `CCc1c(O)cc2n(c1=O)-c1ccccc1C2(C)C`, the double positive events is, setting by setting: (at 7.7 µM) 9.3%; under setting [1], 17.9%. The percent response (vesicle binding) is 444% (inactive) under setting [1] and 485% (response, at 7.7 µM).

For `COc1ccc([N+](=O)[O-])cc1NC(=O)c1ccc(N(Cc2ccccc2C)S(C)(=O)=O)cc1`, the double positive events by setting is: (at 7.7 µM) 8.4%; under setting [1], 2.9%. Also, the percent response (vesicle binding) under setting [1] was 47.7% (active) and the percent response (vesicle binding) (response, at 7.7 µM) is 131%.

In the case of `CC(=O)c1ccc(OCc2cc(C(=O)N3CCCCC3c3cccnc3)no2)cc1` (stereo unspecified), the double positive events is, setting by setting: (at 7.7 µM) 18.2%; under setting [1], 21.2%. For the same compound, the percent response (vesicle binding) is, setting by setting: under setting [1], 171% (inactive); (response, at 7.7 µM) 229%.

`CCCc1nnc(NC(=O)c2ccc(S(=O)(=O)N(C)c3ccccc3OC)cc2)s1`: the double positive events amounted to 14.9% (at 7.7 µM) and 6% under setting [1]. Moreover, the percent response (vesicle binding) under setting [1] was 35.7% (active) and the percent response (vesicle binding) (response, at 7.7 µM) was determined as 216%.

Take `Cc1noc(C)c1C(=O)OC(C)C(=O)N1CCc2ccccc21` (stereo unspecified): the double positive events was found to be 28.5% (at 7.7 µM) and 4.4% under setting [1]. The percent response (vesicle binding) runs as follows: under setting [1], 134% (inactive); (response, at 7.7 µM) 293%.

For `COc1ccccc1NC(=O)Cn1cnc2sc(C)c(S(=O)(=O)N3CCCCC3)c2c1=O`, the double positive events is, setting by setting: (at 7.7 µM) 11.3%; under setting [1], 5.5%. Further, the percent response (vesicle binding) under setting [1] is 109% (inactive) and the percent response (vesicle binding) (response, at 7.7 µM) is 197%.

On to `O=S(=O)(NN=C1CCCCCCC1)c1ccc(Br)cc1`, for which the double positive events was 13.7% (at 7.7 µM) and 7.3% under setting [1]. In addition, the percent response (vesicle binding) by setting is: under setting [1], 144% (inactive); (response, at 7.7 µM) 120%.

For the compound `COc1ccc(N(CC(=O)O)S(C)(=O)=O)cc1OC`, the double positive events is, setting by setting: (at 7.7 µM) 24.1%; under setting [1], 30.5%. The percent response (vesicle binding) is, setting by setting: under setting [1], 229% (inactive); (response, at 7.7 µM) 691%.

For the compound `COc1ccc(NC(=O)Cc2ccc(C)c(C)c2)cc1S(=O)(=O)N1CCCCC1`, the double positive events worked out at 37.7% (at 7.7 µM) and 10.7% under setting [1]. The percent response (vesicle binding) is 257% (inactive) under setting [1] and 649% (response, at 7.7 µM).

The compound `O=C(N/N=C/c1ccc(OCc2ccccc2)cc1)c1cccs1` yielded a double positive events (at 7.7 µM) of 12.1% and a double positive events under setting [1] of 18.5%. For the same compound, the percent response (vesicle binding) under setting [1] is 272% (inactive) and the percent response (vesicle binding) (response, at 7.7 µM) was 428%.

For the compound `CCCCCCCCn1c2c(c(=N)c3c1CCC3)CCCC2`, the double positive events (at 7.7 µM) turned out to be 1.8% and the double positive events under setting [1] was 5.8%. For the same compound, the percent response (vesicle binding) under setting [1] is 46.9% (active) and the percent response (vesicle binding) (response, at 7.7 µM) turned out to be 54.6%.

For `Cc1cccc(C)c1OCc1nnc(NC(=O)CSc2ccc(Cl)cc2)s1`, the double positive events was 31.8% (at 7.7 µM) and 24.4% under setting [1]. The percent response (vesicle binding) reads like this: under setting [1], 211% (inactive); (response, at 7.7 µM) 221%.

With `CCn1c(=O)cc(SCC(=O)N2CCN(c3ccccc3F)CC2)c2ccccc21`, the double positive events runs as follows: (at 7.7 µM) 17%; under setting [1], 19.6%. In addition, the percent response (vesicle binding) under setting [1] is 78.7% (inactive) and the percent response (vesicle binding) (response, at 7.7 µM) was 247%.

Turning to `CC(=O)NN1C(=O)c2ccccc2NC1c1ccco1` (stereo unspecified), the double positive events is, setting by setting: (at 7.7 µM) 23%; under setting [1], 11.1%. Further, the percent response (vesicle binding) under setting [1] was 280% (inactive) and the percent response (vesicle binding) (response, at 7.7 µM) was found to be 361%.

Take `O=C(NCC1CCCCC1)c1ccc(Cl)c(S(=O)(=O)N2CCOCC2)c1`: the double positive events stood at 9.2% (at 7.7 µM) and 22.8% under setting [1]. Further, the percent response (vesicle binding) runs as follows: under setting [1], 342% (inactive); (response, at 7.7 µM) 135%.

On to `Cc1ccc(C(=O)OCC(=O)NC2CCCCC2)o1`, for which the double positive events by setting is: (at 7.7 µM) 35.5%; under setting [1], 14%. In addition, the percent response (vesicle binding) reads like this: under setting [1], 244% (inactive); (response, at 7.7 µM) 265%.

Turning to `Cn1nc(-c2ccccc2)c(CSc2ccccc2Cl)c1Cl`, the double positive events runs as follows: (at 7.7 µM) 14.2%; under setting [1], 30.1%. The percent response (vesicle binding) was 241% (inactive) under setting [1] and 251% (response, at 7.7 µM).

With `Cc1ccc(C(=O)Nc2cccc(-c3cn4ccccc4n3)c2)cc1`, the double positive events reads like this: (at 7.7 µM) 7.7%; under setting [1], 10.4%. The percent response (vesicle binding) runs as follows: under setting [1], 300% (inactive); (response, at 7.7 µM) 439%.

In the case of `CCCCn1nc(C(=O)N2CCN(S(=O)(=O)c3ccccc3)CC2)c2ccccc2c1=O`, the double positive events reads like this: (at 7.7 µM) 16.5%; under setting [1], 2.2%. Also, the percent response (vesicle binding) was 57.2% (inactive) under setting [1] and 484% (response, at 7.7 µM).

With `Cc1ccc(C(=O)NCCCN2CCOCC2)c(C)c1`, the double positive events by setting is: (at 7.7 µM) 30.7%; under setting [1], 0.7%. The percent response (vesicle binding) runs as follows: under setting [1], 30.4% (active); (response, at 7.7 µM) 440%.

`COc1ccc([C@H]2CC(=O)C=C(/C=C/c3ccccc3)C2)cc1` gave a double positive events (at 7.7 µM) of 19.1% and a double positive events under setting [1] of 3.3%. The percent response (vesicle binding) by setting is: under setting [1], 36.9% (active); (response, at 7.7 µM) 286%.

As for `COc1cc(Cl)c(S(=O)(=O)n2cnc(C)c2)cc1Cl`, the double positive events reads like this: (at 7.7 µM) 9.6%; under setting [1], 9.7%. The percent response (vesicle binding) is, setting by setting: under setting [1], 141% (inactive); (response, at 7.7 µM) 151%.

As for `Cc1ccc(NC(=S)N(CCCN2CCOCC2)Cc2cccs2)c(C)c1`, the double positive events reads like this: (at 7.7 µM) 8.8%; under setting [1], 24.8%. The percent response (vesicle binding) by setting is: under setting [1], 268% (inactive); (response, at 7.7 µM) 149%.
